Source: PubChem BioAssay AID1159580 (chemical genetic matrix, 2015)
In all, about 5,500 compounds went through this assay and about 2,000 (36%) were called active. Roughly 18% stayed inconclusive and do not appear here. Cut-off read from the data, not from the text of the source: active = normalized growth mostly below about 0.91 (no sharp cut-off); inconclusive = no clear call, values can overlap the other calls; inactive = mostly above about 0.92. The list shows a part of the results.

Assay: chemical genetic growth profiling, strain panel (AID 1159580);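 note: tested at 20 µM; growth read once vehicle control cultures reached saturation at 30 °C; 1 = growth at the plate median or of vehicle wells; lower values mean less growth of the strain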
Details: growth OD

Measured: normalized growth

CCCN(CCC)S(=O)(=O)c1ccc(C(=O)NCC(=O)O)cc1
inactive: S. cerevisiae deletion strains, locus YAL013W, strain DEP1, active compounds read low 1.01 | S. cerevisiae deletion strains, locus YBR229C, strain ROT2, active compounds read low 1 | S. cerevisiae deletion strains, locus YDL101C, strain DUN1, active compounds read low 1 | S. cerevisiae deletion strains, locus YDL134C, strain PPH21, active compounds read low 0.996 | S. cerevisiae deletion strains, locus YDR150W, strain NUM1, active compounds read low 0.907 | S. cerevisiae deletion strains, locus YEL061C, strain CIN8, active compounds read low 1.02 | S. cerevisiae deletion strains, locus YGR078C, strain PAC10, active compounds read low 0.998 | S. cerevisiae deletion strains, locus YHR030C, strain SLT2, active compounds read low 1.03 | S. cerevisiae deletion strains, locus YHR087W, strain rtc3, active compounds read low 1.02 | S. cerevisiae deletion strains, locus YJR043C, strain POL32, active compounds read low 0.996 | S. cerevisiae deletion strains, locus YJR075W, strain HOC1, active compounds read low 1.02 | S. cerevisiae deletion strains, locus YKL190W, strain CNB1, active compounds read low 0.996 | S. cerevisiae deletion strains, locus YLR039C, strain RIC1, active compounds read low 0.993 | S. cerevisiae deletion strains, locus YLR058C, strain SHM2 (second series), active compounds read low 1.01 | S. cerevisiae deletion strains, locus YLR085C, strain ARP6, active compounds read low 0.984 | S. cerevisiae deletion strains, locus YLR262C, strain YPT6, active compounds read low 1.01 | S. cerevisiae deletion strains, locus YML094W, strain GIM5, active compounds read low 1 | S. cerevisiae deletion strains, locus YMR219W, strain ESC1, active compounds read low 1 | S. cerevisiae deletion strains, locus YMR263W, strain SAP30, active compounds read low 0.989 | S. cerevisiae deletion strains, locus YNL153C, strain GIM3, active compounds read low 1 | S. cerevisiae deletion strains, locus YNL298W, strain CLA4 (second series), active compounds read low 1.02 | S. cerevisiae deletion strains, locus YNL322C, strain KRE1, active compounds read low 1.01 | S. cerevisiae deletion strains, locus YNR030W, strain Alg12, active compounds read low 1.01 | S. cerevisiae deletion strains, locus YPL055C, strain LGE1, active compounds read low 1.02 | S. cerevisiae deletion strains, locus YPL241C, strain CIN2, active compounds read low 1 | S. cerevisiae deletion strains, locus YPR135W, strain CTF4, active compounds read low 1.01 | S. cerevisiae strains, strain wild type, active compounds read low 1.01

CC12CCCCC1(Br)[N+](=O)N2[O-] (stereo not drawn)
inactive: S. cerevisiae deletion strains, locus YAL021C, strain ccr4, active compounds read low 0.951 | S. cerevisiae deletion strains, locus YAL030W, strain snc1, active compounds read low 0.997 | S. cerevisiae deletion strains, locus YBL061C, strain skt5, active compounds read low 0.978 | S. cerevisiae deletion strains, locus YBR009C, strain hhf1, active compounds read low 0.939 | S. cerevisiae deletion strains, locus YBR023C, strain chs3, active compounds read low 0.976 | S. cerevisiae deletion strains, locus YBR171W, strain sec66, active compounds read low 0.964 | S. cerevisiae deletion strains, locus YBR231C, strain swc5, active compounds read low 0.992 | S. cerevisiae deletion strains, locus YBR279W, strain paf1, active compounds read low 0.972 | S. cerevisiae deletion strains, locus YCL011C, strain gbp2, active compounds read low 0.943 | S. cerevisiae deletion strains, locus YCL016C, strain dcc1, active compounds read low 0.951 | S. cerevisiae deletion strains, locus YCL069W, strain vba3, active compounds read low 0.986 | S. cerevisiae deletion strains, locus YCR088W, strain abp1, active compounds read low 0.983 | S. cerevisiae deletion strains, locus YDL005C, strain med2, active compounds read low 0.969 | S. cerevisiae deletion strains, locus YDL040C, strain nat1, active compounds read low 0.991 | S. cerevisiae deletion strains, locus YDR001C, strain nth1, active compounds read low 1.01 | S. cerevisiae deletion strains, locus YDR069C, strain doa4, active compounds read low 0.91 | S. cerevisiae deletion strains, locus YDR137W, strain rgp1, active compounds read low 0.857 | S. cerevisiae deletion strains, locus YDR159W, strain sac3, active compounds read low 0.995 | S. cerevisiae deletion strains, locus YDR195W, strain ref2 1.01 | S. cerevisiae deletion strains, locus YDR297W, strain sur2, active compounds read low 1 | S. cerevisiae deletion strains, locus YDR334W, strain swr1, active compounds read low 0.984 | S. cerevisiae deletion strains, locus YDR335W, strain msn5, active compounds read low 0.974 | S. cerevisiae deletion strains, locus YDR392W, strain spt3, active compounds read low 0.948 | S. cerevisiae deletion strains, locus YEL003W, strain gim4, active compounds read low 0.994 | S. cerevisiae deletion strains, locus YEL037C, strain rad23, active compounds read low 0.998 | S. cerevisiae deletion strains, locus YEL061C, strain CIN8 (second series), active compounds read low 0.993 | S. cerevisiae deletion strains, locus YER015W, strain faa2, active compounds read low 0.993 | S. cerevisiae deletion strains, locus YER016W, strain bim1, active compounds read low 0.999 | S. cerevisiae deletion strains, locus YER111C, strain swi4, active compounds read low 0.967 | S. cerevisiae deletion strains, locus YFR010W, strain ubp6, active compounds read low 0.922 | S. cerevisiae deletion strains, locus YGL167C, strain pmr1, active compounds read low 0.993 | S. cerevisiae deletion strains, locus YGL173C, strain kem1, active compounds read low 0.953 | S. cerevisiae deletion strains, locus YGL227W, strain vid30, active compounds read low 0.992 | S. cerevisiae deletion strains, locus YGL240W, strain doc1, active compounds read low 0.992 | S. cerevisiae deletion strains, locus YGL253W, strain hxk2, active compounds read low 0.989 | S. cerevisiae deletion strains, locus YHR013C, strain ard1, active compounds read low 0.919 | S. cerevisiae deletion strains, locus YHR027C, strain rpn1, active compounds read low 0.966 | S. cerevisiae deletion strains, locus YHR142W, strain chs7, active compounds read low 0.942 | S. cerevisiae deletion strains, locus YJL092W, strain hpr5, active compounds read low 0.989 | S. cerevisiae deletion strains, locus YJL095W, strain BCK1 (second series), active compounds read low 0.993 | S. cerevisiae deletion strains, locus YJL115W, strain asf1, active compounds read low 0.987 | S. cerevisiae deletion strains, locus YJL129C, strain trk1, active compounds read low 0.997 | S. cerevisiae deletion strains, locus YJL154C, strain vps35, active compounds read low 0.997 | S. cerevisiae deletion strains, locus YJL164C, strain tpk1, active compounds read low 0.951 | S. cerevisiae deletion strains, locus YJL166W, strain qcr8, active compounds read low 0.961 | S. cerevisiae deletion strains, locus YJL187C, strain SWE1, active compounds read low 0.986 | S. cerevisiae deletion strains, locus YKL160W, strain elf1, active compounds read low 0.944 | S. cerevisiae deletion strains, locus YKR026C, strain gcn3, active compounds read low 0.985 | S. cerevisiae deletion strains, locus YKR091W, strain srl3, active compounds read low 0.989 | S. cerevisiae deletion strains, locus YLL001W, strain dnm1, active compounds read low 0.967 | S. cerevisiae deletion strains, locus YLL026W, active compounds read low 0.991 | S. cerevisiae deletion strains, locus YLL041C, strain sdh2, active compounds read low 0.999 | S. cerevisiae deletion strains, locus YLR027C, strain aat2, active compounds read low 0.954 | S. cerevisiae deletion strains, locus YLR221C, strain rsa3, active compounds read low 0.927 | S. cerevisiae deletion strains, locus YLR258W, strain gsy2, active compounds read low 0.967 | S. cerevisiae deletion strains, locus YLR320W, strain mms22, active compounds read low 0.954 | S. cerevisiae deletion strains, locus YLR342W, strain FKS1, active compounds read low 0.946 | S. cerevisiae deletion strains, locus YLR357W, strain rsc2, active compounds read low 0.914 | S. cerevisiae deletion strains, locus YLR370C, strain arc18, active compounds read low 0.966 | S. cerevisiae deletion strains, locus YLR384C, strain iki3, active compounds read low 0.984 | S. cerevisiae deletion strains, locus YML120C, strain ndi1, active compounds read low 1 | S. cerevisiae deletion strains, locus YMR058W, strain fet3, active compounds read low 0.951 | S. cerevisiae deletion strains, locus YMR125W, strain sto1, active compounds read low 1.02 | S. cerevisiae deletion strains, locus YMR129W, active compounds read low 0.98 | S. cerevisiae deletion strains, locus YMR205C, strain PFK2, active compounds read low 0.995 | S. cerevisiae deletion strains, locus YMR231W, strain pep5, active compounds read low 0.997 | S. cerevisiae deletion strains, locus YNL071W, strain lat1, active compounds read low 0.946 | S. cerevisiae deletion strains, locus YNL209W, strain ssb2, active compounds read low 0.963 | S. cerevisiae deletion strains, locus YNL248C, strain rpa49, active compounds read low 0.954 | S. cerevisiae deletion strains, locus YNL322C, strain KRE1 (second series), active compounds read low 0.979 | S. cerevisiae deletion strains, locus YNR049C, strain mso1, active compounds read low 0.999 | S. cerevisiae deletion strains, locus YOR001W, strain rrp6, active compounds read low 0.958 | S. cerevisiae deletion strains, locus YOR070C, strain gyp1, active compounds read low 0.994 | S. cerevisiae deletion strains, locus YOR080W, strain dia2, active compounds read low 1 | S. cerevisiae deletion strains, locus YOR083W, strain WHI5, active compounds read low 0.895 | S. cerevisiae deletion strains, locus YOR106W, strain vam3, active compounds read low 0.884 | S. cerevisiae deletion strains, locus YOR265W, strain rbl2, active compounds read low 0.991 | S. cerevisiae deletion strains, locus YOR270C, strain vph1, active compounds read low 0.81 | S. cerevisiae deletion strains, locus YOR290C, strain snf2, active compounds read low 0.976 | S. cerevisiae deletion strains, locus YPL051W, strain arl3, active compounds read low 0.936 | S. cerevisiae deletion strains, locus YPL078C, strain atp4, active compounds read low 0.967 | S. cerevisiae deletion strains, locus YPL106C, strain sse1, active compounds read low 0.941 | S. cerevisiae deletion strains, locus YPL240C, strain hsp82, active compounds read low 0.978
active: S. cerevisiae deletion strains, locus YAL026C, strain drs2, active compounds read low 0.899 | S. cerevisiae deletion strains, locus YER155C, strain BEM2 (second series), active compounds read low 0.853 | S. cerevisiae deletion strains, locus YLR262C, strain YPT6 (second series), active compounds read low 0.815
